Assay outcomes (PubChem)
Rows were chosen to be rich in hits. Some 1.4% of all compounds tested hit in one or more screens of this group.
PrPC TRFRET = reduces human prion protein on the cell surface; P04156; cell surface PrPC, TR-FRET read-out; inhibition, % at 13.8 µM; 0.43% of 370,000 active; AID 720596; in the data active = inhibition above about 24%; note: 0% = median of the test wells and 100% = reference compound wells
RecA intein inh = Mtb RecA intein splicing inhibition. P9WHJ3. cell-free RecA intein splicing, fluorescence. inhibition, % (no concentration beside the values). 0.75% of 290,000 active. AID 2221; in the data active = inhibition above about 30%; inconclusive = no clear call, values can overlap the other calls;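 note: 0% = vehicle wells and 100% = reference inhibitor control wells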
Target sequence (P9WHJ3 whole entry, looked up): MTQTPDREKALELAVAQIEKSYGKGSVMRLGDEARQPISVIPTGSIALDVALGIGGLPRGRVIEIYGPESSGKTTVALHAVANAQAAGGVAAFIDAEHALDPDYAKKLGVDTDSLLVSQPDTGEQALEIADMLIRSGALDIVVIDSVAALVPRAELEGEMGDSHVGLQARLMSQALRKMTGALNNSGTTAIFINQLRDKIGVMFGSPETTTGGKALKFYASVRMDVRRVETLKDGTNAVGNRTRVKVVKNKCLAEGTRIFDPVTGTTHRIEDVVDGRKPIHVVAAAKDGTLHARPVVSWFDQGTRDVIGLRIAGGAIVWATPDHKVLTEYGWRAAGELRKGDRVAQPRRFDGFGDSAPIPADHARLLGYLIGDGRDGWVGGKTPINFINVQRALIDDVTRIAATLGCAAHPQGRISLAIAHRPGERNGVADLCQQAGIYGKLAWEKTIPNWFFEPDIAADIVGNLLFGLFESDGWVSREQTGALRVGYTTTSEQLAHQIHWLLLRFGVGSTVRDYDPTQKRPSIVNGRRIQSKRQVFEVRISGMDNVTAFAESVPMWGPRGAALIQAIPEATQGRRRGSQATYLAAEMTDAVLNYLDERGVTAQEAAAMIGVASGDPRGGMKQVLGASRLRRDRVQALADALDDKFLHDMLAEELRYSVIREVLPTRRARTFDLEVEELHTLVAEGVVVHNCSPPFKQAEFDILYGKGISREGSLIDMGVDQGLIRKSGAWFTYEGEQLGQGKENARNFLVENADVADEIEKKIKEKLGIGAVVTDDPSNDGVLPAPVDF
SARS 3CLpro inh = SARS-CoV 3CLpro protease inhibition; P0C6X7; recombinant SARS-CoV 3CLpro, quenched FRET peptide cleavage; inhibition, % at 6 µM; 0.14% of 290,000 active; in the data active = inhibition above about 12%
Mtb hypoxia rep = Mtb hypoxia fluorescent reporter inhibition; M. tuberculosis hypoxia-regulated fluorescent reporter, fluorescence; fluorescence inhibition, % (test concentration not listed); 0.1% of 300,000 active; AID 1159583; in the data active = fluorescence inhibition mostly above about 23%, no sharp cut-off; inactive = mostly below about 17%
BJeLR lethal = kills HRASV12-expressing BJeLR cells | BJeLR (HRASV12) viability, CellTiter-Glo ATP luminescence, 48 h | inhibition, % (no concentration beside the values) | 0.17% of 300,000 active | AID 1554; in the data active = inhibition above about 50%; inconclusive = no clear call, values can overlap the other calls
PrP 5UTR inh = suppresses PrP 5' UTR mRNA reporter expression | cell-based PrP 5' UTR mRNA reporter, plate reader | inhibition, % (test concentration not listed) | 0.35% of 340,000 active; in the data active = inhibition above about 52%; note: 0 = median of the neutral control wells
The depositor's hits bear a star.

`CCCc1[nH]nc2c1C(c1ccc(O)cc1OCC)C(C#N)=C(N)O2` (stereo not given) gave PrPC TRFRET -1.0, RecA intein inh 78.3*, SARS 3CLpro inh -5.6, BJeLR lethal 5.4 and PrP 5UTR inh -1.3.
Cc1ccc(N(CCC#N)C(=O)CCl)cc1C was read as PrPC TRFRET -7.2, RecA intein inh 56.2*, SARS 3CLpro inh 4.8, Mtb hypoxia rep 38.5*, BJeLR lethal -3.3 and PrP 5UTR inh -41.9.
CC(=O)c1ccc2c(c1)c(C#N)c1ccccc1[n+]2[O-] was read as PrPC TRFRET -11.8, RecA intein inh -1.1, SARS 3CLpro inh -2.3, Mtb hypoxia rep 41.8* and BJeLR lethal 17.0.
`Cc1c(C(=O)N2CCN(S(=O)(=O)c3ccc(F)cc3)CC2)oc2ccccc12` gave PrPC TRFRET -8.3, RecA intein inh -0.8, Mtb hypoxia rep 38.7*, BJeLR lethal -9.1 and PrP 5UTR inh -6.2.
Screening Brc1ccc(Oc2ccc(Br)cc2Br)c(Br)c1 returned PrPC TRFRET -0.6, Mtb hypoxia rep -7.5 and PrP 5UTR inh -16.7.
`CN1CCN(C(=O)CCCN2C(=O)/C(=C/c3cccc(Br)c3)SC2=S)CC1` gave PrPC TRFRET 0.7, RecA intein inh 16.1, SARS 3CLpro inh 0.9, Mtb hypoxia rep -1.3, BJeLR lethal 90.0* and PrP 5UTR inh -22.7.
Screening NC(=O)c1cc(-c2ccccc2)sc1NC(=O)Cc1ccc(S(=O)(=O)N2CCOCC2)s1 returned PrPC TRFRET -0.5, RecA intein inh -1.4, SARS 3CLpro inh 19.4*, Mtb hypoxia rep 9.5, BJeLR lethal -5.0 and PrP 5UTR inh -14.9.
For COC(=O)C1=C(c2cccc(NC(C)=O)c2)CC2CCC1N2C (stereo not given) the results were Mtb hypoxia rep 2.4.
For Cc1ccc(S(=O)(=O)C=Cc2ccccc2)cc1 the results were Mtb hypoxia rep 11.8.
`CC(=NNC(=O)c1ccc(C)cc1)C1C(=O)c2ccccc2C1=O` gave Mtb hypoxia rep -0.9.
`COc1ccc(NC(=O)Nc2ccc3c(c2)C(=O)N(C(C)CO)CC(C)C(CN(C)C(=O)Nc2ccc4c(c2)OCO4)O3)cc1` (stereo not given) gave Mtb hypoxia rep 5.1.
For CCCOP(=O)(O)c1c([N+](=O)[O-])cc(C(F)(F)F)cc1[N+](=O)[O-] (tested in a mixture with another compound) the results were PrPC TRFRET -2.9, RecA intein inh -0.1, SARS 3CLpro inh 2.9, Mtb hypoxia rep 13.7, BJeLR lethal -3.1 and PrP 5UTR inh -13.7.
O=C(c1oc(=O)c2ccccc2c1-c1ccccc1)N1CCN(C2CCCCC2)CC1 was read as PrPC TRFRET -11.4, RecA intein inh 0.7, SARS 3CLpro inh -2.3, BJeLR lethal -8.7 and PrP 5UTR inh 9.7.
For Cc1ccc(C)c(NC(=O)CN(C)C(=O)c2ccc(S(=O)(=O)N3CCCCCC3)cc2)c1 the results were PrPC TRFRET -2.5, Mtb hypoxia rep 31.3* and PrP 5UTR inh -11.2.
Screening CC(C)(C)NC(=O)C=Cc1ccc(C(F)(F)F)cc1 returned Mtb hypoxia rep -1.1.
`Cc1[nH]nc2c1C(C(C)C)C(C#N)=C(N)O2` (stereo not given) gave PrPC TRFRET 4.7, SARS 3CLpro inh -9.4, Mtb hypoxia rep 5.3, BJeLR lethal -2.3 and PrP 5UTR inh 10.4.
`CCOc1cc(C2C(C#N)=C(N)Oc3n[nH]c(C)c32)ccc1OCCN1CCOCC1` (stereo not given) gave PrPC TRFRET 8.3, RecA intein inh 48.3*, SARS 3CLpro inh -2.5, Mtb hypoxia rep -6.1, BJeLR lethal -3.2 and PrP 5UTR inh -22.3.
Screening Nc1ccc2nc(N3CCOCC3)sc2c1 returned PrPC TRFRET 6.4, RecA intein inh 80.4*, SARS 3CLpro inh 1.9, Mtb hypoxia rep 3.4, BJeLR lethal 1.3 and PrP 5UTR inh -52.9.
Screening CC(=O)OCC1OC(CC=NOC2OC(COC(C)=O)C(OC(C)=O)C(OC(C)=O)C2OC(C)=O)C=CC1OC(C)=O (stereo not given) returned Mtb hypoxia rep 13.8.
For CC(=O)N(C)C1=C(N2CCOCC2)C(=O)c2ccccc2C1=O the results were RecA intein inh 32.2*, SARS 3CLpro inh 3.3, Mtb hypoxia rep 17.7, BJeLR lethal 20.2 and PrP 5UTR inh -5.8.
OCCN(CCO)c1ccc(C(c2ccccc2Cl)c2ccc(N(CCO)CCO)cc2Cl)c(Cl)c1 was read as RecA intein inh 31.6*, SARS 3CLpro inh 3.2, Mtb hypoxia rep 6.6, BJeLR lethal -2.6 and PrP 5UTR inh -16.4.
`COc1ccc(C2CC=C(C(=O)O)C(c3ccccc3)N2S(=O)(=O)c2ccc(C)cc2)cc1OC` (stereo not given) gave Mtb hypoxia rep 18.4.
CCN1CC2C3C(=O)N(C)C(=O)C3[C@](C)(C1=O)N2C(=O)c1ccc(Br)cc1 (stereo not given in full) was read as Mtb hypoxia rep 19.1.
`O=C(CSc1ncnc2c1cnn2-c1ccccc1)NCC1CCCO1` (stereo not given) gave PrPC TRFRET 5.3, RecA intein inh 1.3, Mtb hypoxia rep 5.8, BJeLR lethal 13.4 and PrP 5UTR inh -20.3.
Cc1nc([N+](=O)[O-])c(Sc2nc3ccccc3[nH]2)n1Cc1ccccc1 was read as PrPC TRFRET 16.5, RecA intein inh 37.6*, SARS 3CLpro inh -1.6, Mtb hypoxia rep 8.3, BJeLR lethal -7.4 and PrP 5UTR inh -23.8.
For CN(C)CCCN(C(=O)c1ccc2c(c1)CCCC2)c1nc2ccc(Cl)cc2s1 the results were PrPC TRFRET -7.3, RecA intein inh 5.1, SARS 3CLpro inh 0.2, Mtb hypoxia rep 38.3*, BJeLR lethal 9.2 and PrP 5UTR inh -18.4.
CCOc1ccc(N2C(=O)NC(=O)C(=Cc3ccc(N4CCCCC4)o3)C2=O)cc1 was read as Mtb hypoxia rep 40.0*.
CNC(=O)c1[nH]cnc1C(=O)NC(CC(C)C)C(=O)OCc1ccccc1 (stereo not given) was read as Mtb hypoxia rep 10.0.
CCOC(=O)C1C2COc3cc(OC)ccc3C2N2C(=O)N(c3cccc(C)c3)C(=O)[C@@]12C (stereo not given in full) was read as Mtb hypoxia rep -4.2.
Screening CC1OC(OC2C(O)C(C)OC(OC(=O)[C@]34CCC(C)(C)CC3C3=CCC5[C@@]6(C)CC(O)C(OC7OC(CO)C(O)C(O)C7O)[C@@](C)(C(=O)O)C6CC[C@@]5(C)[C@]3(CO)CC4)C2OC2OC(C)C(OC3OCC(OC4OC(CO)C(O)C(O)C4O)C(O)C3O)C(O)C2O)C(O)C(O)C1O (stereo not given in full) returned Mtb hypoxia rep 17.3.
`Cc1c(Cl)cccc1NC(=S)/C(=C(\[O-])c1ccc(Cl)s1)[n+]1ccccc1` gave PrPC TRFRET 4.9, RecA intein inh 37.2*, SARS 3CLpro inh -6.6, BJeLR lethal 4.9 and PrP 5UTR inh -4.4.
CC(C)CC(NC(=O)c1[nH]cnc1C(=O)NC(C)C(=O)OC(C)(C)C)C(=O)OCc1ccccc1 (stereo not given) was read as Mtb hypoxia rep 11.2.
Cn1cnc2nc[nH]c2c1=S was read as PrPC TRFRET -2.7, Mtb hypoxia rep 8.6 and PrP 5UTR inh -11.1.
`Cc1ccc(C)c(NC2=C(Cl)C(=O)OC2OC(=O)c2ccco2)c1` (stereo not given) gave PrPC TRFRET 2.0, RecA intein inh 46.0*, SARS 3CLpro inh 2.8, Mtb hypoxia rep 1.8, BJeLR lethal 2.5 and PrP 5UTR inh -10.3.
